{"source": "paper PMC12864922", "about": "“TDP-43 directly inhibits mRNA accumulation in neurites through modulation of mRNA stability”", "binders": {"B1": {"name": "ENSMUSG00000031028.158|Tub (ssRNA)", "RNA": "GGGAGUUCUACAGUCCGACGAUCGCUUCGAUAUCCGCAUGCUAUGCCAGCAUGCCAUGAUCAGUGAGGGCUGUGUGCCAUGCUUAGGGGGAUGGCGCAGGGUGAGGGGAGCAGAGGAUAUUUUAGGGCCACAAGAGCUCAGAGGUAGCGGACCUCUGUGUGGUUCACCAACAGCAAUGCUGAUCCCUGAGUAUAGGGCACAUGUCUCUUGGUUACCUCACUGGUUAAUGGCAGAGUUGAGAACCUCAAAUUCUUUUGUUCCUACUGUUGCCCAGAAACUAGACUCUCUGACCUGCUAGGGUCUCUCUUGCGGUCGCACUAGUGUGGAAUUCUCGGGUGUCAAGG"}, "B2": {"name": "ENSMUSG00000031028.505|Tub (ssRNA)", "RNA": "GGGAGUUCUACAGUCCGACGAUCGCUUCGAUAUCCGCAUGCUACUGGGAAGACAGGAGUCGGAAGCCAAGGUGUGUGGCAACAGUCUGGAAGAGAGCUUUUGGUAAUCAUACCGUCUUCAGUGACAAGGCAACAAUGCUGUAAAGUGGGUUUGUUUGGUUUUGUUUUUUCUUUCUCUUUUAUGGAAAUGGCAGGUCUAUUUGCCUCAAACGUUAUGUAGAAGUAGUUCUAAGUUUAACAAGCAAUAGAGAUGACUGCUUAGCUAGGAUCUGCAGGGAGCUCUGCUCUGCAAGCACAACACCUGCUCUUGCGGUCGCACUAGUGUGGAAUUCUCGGGUGUCAAGG"}, "B3": {"name": "ENSMUSG00000090935.538|Synj2bp|26:32 (ssRNA)", "RNA": "GGGAGUUCUACAGUCCGACGAUCGCUUCGAUAUCCGCAUGCUAAAUGGCAAGGAGGAUAAAACACUGUACACACAUGUAUUGUUGAUCUAAAUAAAAAAUAUCAUUGGUAGAAGUUUUACUUUGGUUGAUAAGGAUUCUGAUAACAUUUGGGUCUCCUUAGGAAAGAAACACUUAACUAAAACAUUUAAGUUUUAGGCAAAUACUGUAAUAUUUCACUCUUAGUUAUAUGAAAACUAAAUGAGAUGUUGAGAAUCUAUAUAGAUUAUUCAAAUUUUAUGUUUCUUAUAGACUGACUCAAAUAUCUCUUGCGGUCGCACUAGUGUGGAAUUCUCGGGUGUCAAGG"}, "B4": {"name": "ENSMUSG00000061578.246|Ksr2 (ssRNA)", "RNA": "GGGAGUUCUACAGUCCGACGAUCGCUUCGAUAUCCGCAUGCUACAGAACCUUCUCACCCCUUUGCAAAGCUCUUGCCGUCUGCACCCGGGACCCCGGGACCCACACAAGUUGUCCCCAUGUGAACAUCCUGCCUCUCCUGGUGACAUCUGUCUCUGGCUCAGCUUCUCUGCCUCUUACAGACAGUUUCCCUGUACAUUUGCUUAUGGCCCUGGGCUCCAGAGUCGCUGAAGACCACUCUCCACAGCAGCUGUAACCCCAUCUAACAAGCCCUGUUCUGGAUAUAUCUCUGUGGCCAGGGCUGGCUCUUGCGGUCGCACUAGUGUGGAAUUCUCGGGUGUCAAGG"}, "B5": {"name": "ENSMUSG00000061578.893|Ksr2 (ssRNA)", "RNA": "GGGAGUUCUACAGUCCGACGAUCGCUUCGAUAUCCGCAUGCUAGGCCAUCAGGGCCCCAUUCUGAGGUCCUGGGACACUACCCAAACCCUAGCACUCUCCCAGUGACUCUCCUAUGAGUACAUAUGCCAUCCUGCUUCCUUUGUGGCAAAACCCUGGGUCACCCAGAGACAGAUUUCCCAGAAUCCCUGGGCCACUUCUCAAUUCUACCCAUGACAGACAUGUCCCAUCCAUGAGCCCAGAUAGUCAAAGACUUCAGCACAAGGGUGUUUAGAGUAGGCAGUGUGGAAGUAUCAAUAAGGUUACUCUUGCGGUCGCACUAGUGUGGAAUUCUCGGGUGUCAAGG"}, "B6": {"name": "ENSMUSG00000061578.293|Ksr2 (ssRNA)", "RNA": "GGGAGUUCUACAGUCCGACGAUCGCUUCGAUAUCCGCAUGCUAUAAGCAUCUUAGAGUUUCUCUUUUCUCUUUAAUUGCAUCAGGACCCCUUUGGUCCAUGUACCCCGGUCUCUGUCACAUGCCUUUGUAUCUUGGAGGAAGUAAGAGAGGAGAGAGCCAGGGAGGGCUGAAGCUCUGGGACCCUGAAGUGUCCCCCGGGAACUGGGACUCACUCAUCUUCUCCUGUUUGUAGCUCAAUGACCCAGUGGGUCACAGUUCUAGGCGCUCCAAGGAAGCCAGGGGAGGGGGACUCCUCAGGAAGGCUCUUGCGGUCGCACUAGUGUGGAAUUCUCGGGUGUCAAGG"}, "B7": {"name": "ENSMUSG00000042529.251|Kcnj12 (ssRNA)", "RNA": "GGGAGUUCUACAGUCCGACGAUCGCUUCGAUAUCCGCAUGCUAAAUUUCUAAUCUAGGAGAUUCCCCUAGGACCCGCUGCAGAGGCAUGGGCUCCUCUGUGGUCCUGGCCAGACCUCUGCCCCCAAAUCUCACUGACUGUUCUAGCCUUGGCCUUGGGGCCUAAGGGUGCAUUCAGCCUGGGUGUGCUUACCUGCCACUCACCUCUCUAUCUAGUUGUCGAGUCUAGGGAAGGGCAGAGGGUGGGUCCUGGCCACUGGGUGCCACUGUGGGAGCCGGGGCACCUGUCAUUCUUUCUGAGUAGGCUCUUGCGGUCGCACUAGUGUGGAAUUCUCGGGUGUCAAGG"}, "B8": {"name": "ENSMUSG00000031028.344|Tub (ssRNA)", "RNA": "GGGAGUUCUACAGUCCGACGAUCGCUUCGAUAUCCGCAUGCUAGGUUGACAAGUUUAAGGUUGAACAGGCUGAUUUCUGGAAUCUCAUGAGUGGAGGGGACCCUGGUGGUUAAGAGCGGAACUGGAAGCACAAUGGAAAACUCUUGGACUCUGCUCUCUGCUUUACCACACACAAAAAAGAGGGUUCUUGGCUAUUUGAAUAUAAAGUUGGUAGCACCAGGAAAUAGGCUGAACUUUGUAGCCCACUGUGGAAAGGAGCAGCCUCAGCACAAACCCCUCUGUCGGGCCCUGAGUGACAAGACCCUCUUGCGGUCGCACUAGUGUGGAAUUCUCGGGUGUCAAGG"}, "B9": {"name": "ENSMUSG00000058297.295|Spock2 (ssRNA)", "RNA": "GGGAGUUCUACAGUCCGACGAUCGCUUCGAUAUCCGCAUGCUAAAUGAGAGAGAAUGAGAGAGAGAAUACCCGAGGGCCACCCUGAUGCCCAGGAAGAGUGAGGGCAGCCCCCUGUGUGGUGGAAGAGGCUGGGCAGCUAGCUACUGGGGACCUUGUGCUGAGGCUUCCAGGACAAAGCCCCAGUCUGGCUCUCCCCCAGCCUCUCAGGGGCACUGGCUGGUCACAUCCACUGAGUAUUGAUCGGUUGGACUUUAGGGAAGAGCCUCCUCCUUCCCAUUCCUUUCUGCCACCCUGGAAUGGCCCUCUUGCGGUCGCACUAGUGUGGAAUUCUCGGGUGUCAAGG"}, "B10": {"name": "ENSMUSG00000058297.296|Spock2 (ssRNA)", "RNA": "GGGAGUUCUACAGUCCGACGAUCGCUUCGAUAUCCGCAUGCUAAGAGAAUGAGAGAGAGAAUACCCGAGGGCCACCCUGAUGCCCAGGAAGAGUGAGGGCAGCCCCCUGUGUGGUGGAAGAGGCUGGGCAGCUAGCUACUGGGGACCUUGUGCUGAGGCUUCCAGGACAAAGCCCCAGUCUGGCUCUCCCCCAGCCUCUCAGGGGCACUGGCUGGUCACAUCCACUGAGUAUUGAUCGGUUGGACUUUAGGGAAGAGCCUCCUCCUUCCCAUUCCUUUCUGCCACCCUGGAAUGGCCACCUUACUCUUGCGGUCGCACUAGUGUGGAAUUCUCGGGUGUCAAGG"}, "B11": {"name": "ENSMUSG00000058297.294|Spock2 (ssRNA)", "RNA": "GGGAGUUCUACAGUCCGACGAUCGCUUCGAUAUCCGCAUGCUAAGAGAGAAUGAGAGAGAAUGAGAGAGAGAAUACCCGAGGGCCACCCUGAUGCCCAGGAAGAGUGAGGGCAGCCCCCUGUGUGGUGGAAGAGGCUGGGCAGCUAGCUACUGGGGACCUUGUGCUGAGGCUUCCAGGACAAAGCCCCAGUCUGGCUCUCCCCCAGCCUCUCAGGGGCACUGGCUGGUCACAUCCACUGAGUAUUGAUCGGUUGGACUUUAGGGAAGAGCCUCCUCCUUCCCAUUCCUUUCUGCCACCCUGGACUCUUGCGGUCGCACUAGUGUGGAAUUCUCGGGUGUCAAGG"}}, "note": "Over roughly 9,900 sequences, “r (bound/input frequency ratio)” has its median near 0.7; the highest 2% begin near 6.5. For the sample, the highest values were picked, then their nearest neighbours and some sequences at random."}
{"biological_target": "TDP-43 (Homo sapiens, UniProt Q13148 1-414)", "sequence (Q13148 whole entry)": "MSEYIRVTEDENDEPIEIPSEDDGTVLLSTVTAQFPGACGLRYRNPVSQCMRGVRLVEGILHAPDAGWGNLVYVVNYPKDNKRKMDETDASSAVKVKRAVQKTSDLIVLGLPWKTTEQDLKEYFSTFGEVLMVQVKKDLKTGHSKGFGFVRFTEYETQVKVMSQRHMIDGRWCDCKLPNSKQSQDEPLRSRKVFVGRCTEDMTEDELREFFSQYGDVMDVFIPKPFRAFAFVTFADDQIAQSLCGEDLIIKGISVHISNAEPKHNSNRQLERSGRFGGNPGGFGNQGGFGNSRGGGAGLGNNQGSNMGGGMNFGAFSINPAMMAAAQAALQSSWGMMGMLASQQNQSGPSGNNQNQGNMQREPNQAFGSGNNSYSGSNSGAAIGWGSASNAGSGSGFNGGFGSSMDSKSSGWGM", "experiment": "RNA Bind-n-Seq with designed 260-mer pool; 25 mM Tris-HCl, 150 mM KCl, 3 mM MgCl2, BSA (printed 500 mg/mL), 20 units/mL SUPERase IN; pH not stated; 500 nM RNA pool, 1 h, 4 C; TDP-43 5, 50, 500 nM; high values mean tight binding", "conditions": "protein: recombinant; tags: SBP (GST cleaved off with PreScission; pGEX-GST-SBP)", "in_short": "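Binding (R) is the ratio of each oligo's mapped-read-normalized abundance in the bound fraction to its abundance in the input. To obtain it, SBP-tagged recombinant TDP-43 (5, 50 or 500 nM) on streptavidin beads was incubated with 500 nM of an in vitro-transcribed 260-nt 3′ UTR oligo pool for 1 h at 4 °C in 25 mM Tris-HCl, 150 mM KCl, 3 mM MgCl2, BSA and SUPERase IN. The RNA retained after washing was released with biotin, then reverse transcribed, amplified by PCR and sequenced.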"}
{"binder": "B1", "binding signal": "0.506 R (bound/input frequency ratio)"}
{"binder": "B2", "binding signal": "0.58 R (bound/input frequency ratio)"}
{"binder": "B3", "binding signal": "0.0361 R (bound/input frequency ratio)"}
{"binder": "B4", "binding signal": "0.544 R (bound/input frequency ratio)"}
{"binder": "B5", "binding signal": "0.438 R (bound/input frequency ratio)"}
{"binder": "B6", "binding signal": "0.535 R (bound/input frequency ratio)"}
{"binder": "B7", "binding signal": "0.996 R (bound/input frequency ratio)"}
{"binder": "B8", "binding signal": "0.993 R (bound/input frequency ratio)"}
{"binder": "B9", "binding signal": "3.63 R (bound/input frequency ratio)"}
{"binder": "B10", "binding signal": "9.19 R (bound/input frequency ratio)"}
{"binder": "B11", "binding signal": "2.14 R (bound/input frequency ratio)"}
